Measured values from PubChem BioAssay (EPA / NIEHS).
Results filed as inconclusive are left out. Some compounds were tested as several samples or in several runs, with calls that do not always agree. Activity calls are given as the source filed them. How the source made its calls, unless noted: active means hit-call score of the fitted dose curve at least 0.9, where 1 is the maximum; inactive means score below 0.9.

Legend:
[1] = read-out: Interleukin-8 (IL8), CXCL8 (gene 3576); assay: BSK_3C_IL8: BioMAP Diversity Plus: 3C Assay for Interleukin-8 (IL8) Biomarker Activity (AID 2283020); conditions: primary human endothelial cells (HUVEC); actives raise or lower the signal
In short: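 Human vascular endothelial cells (umbilical vein) in the 3C system; IL-8 level detected by ELISA at 24 h post-dose, with DMSO as baseline.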

[2] = read-out: Monokine induced gamma interferon (MIG), CXCL9 (gene 4283); assay: BSK_3C_MIG: BioMAP Diversity Plus: 3C Assay for Monokine induced gamma interferon (MIG) Biomarker Activity (AID 2283021); conditions: primary human endothelial cells (HUVEC); actives raise or lower the signal
In short: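 After 24 h of treatment, human umbilical vein endothelial cultures (3C system) had their MIG biomarker level determined by ELISA, with DMSO serving as negative control.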

[3] = biological target: human Vitamin D Receptor (VDR), VDR (gene 7421) (UniProt P11473); assay: ATG_VDR_TRANS: Attagene TRANS-FACTORIAL HepG2 Assay for human Vitamin D Receptor (VDR) (AID 2283022; active means hit-call score of the fitted dose curve at least 0.9, where 1 is the maximum)
Chain of human Vitamin D Receptor (VDR), VDR (gene 7421) (P11473 whole entry, looked up, the tested form may be a part): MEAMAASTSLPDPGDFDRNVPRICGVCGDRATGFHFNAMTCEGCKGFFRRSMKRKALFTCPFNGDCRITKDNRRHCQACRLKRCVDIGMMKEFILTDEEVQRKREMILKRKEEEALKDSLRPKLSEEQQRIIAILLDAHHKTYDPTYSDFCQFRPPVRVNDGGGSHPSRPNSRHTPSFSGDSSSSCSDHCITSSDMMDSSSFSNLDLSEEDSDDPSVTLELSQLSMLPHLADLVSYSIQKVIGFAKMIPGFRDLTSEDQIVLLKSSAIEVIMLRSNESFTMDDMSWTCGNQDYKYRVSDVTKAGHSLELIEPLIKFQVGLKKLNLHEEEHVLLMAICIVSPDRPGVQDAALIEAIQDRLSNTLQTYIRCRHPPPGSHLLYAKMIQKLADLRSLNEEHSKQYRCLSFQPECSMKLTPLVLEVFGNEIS
In short: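 HepG2 cells were transiently transfected with multiple GAL4-UAS reporter units, so signal reflects exogenous chimeric receptor-Gal4 activity. After 24 h compound exposure, reporter mRNA was measured by RT-PCR, fluorescent labelling and capillary electrophoresis, fitted for gain of signal versus DMSO.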

[4] = BSK_3C_SRB: Viability Assessment in the BioMAP Diversity Plus: 3C Assay (AID 2283023); conditions: primary human endothelial cells (HUVEC);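 further: fitted both ways against DMSO so a hit may be signal rise or drop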
In short: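 Primary human umbilical vein endothelial cells in the 3C system were read 24 h after compound dosing. Total protein was stained with 0.1% sulforhodamine B after 10% TCA fixation and read at 560 nm, with bidirectional fitting against DMSO as baseline.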

[5] = read-out: Matrix Metallopeptidase 1 (MMP1), MMP1 (gene 4312); assay: BSK_BE3C_MMP1: BioMAP Diversity Plus: BE3C Assay for Matrix Metallopeptidase 1 (MMP1) Biomarker Activity (AID 2283024); conditions: primary human bronchial epithelial cells; actives raise or lower the signal
In short: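 Dose cells, wait 24 h, run MMP1 ELISA; cells are human bronchial epithelial primaries. Both increases and decreases relative to DMSO counted.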

[6] = read-out: Pselectin, SELP (gene 6403); assay: BSK_4H_Pselectin: BioMAP Diversity Plus: 4H Assay for Pselectin Biomarker Activity (AID 2283026); conditions: primary human endothelial cells (HUVEC); actives raise or lower the signal
In short: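 Human vascular endothelium from umbilical vein; P-selectin measured by ELISA at 24 h post-dose, with cytotoxicity checked by sulforhodamine B total-protein staining in parallel cultures (0.1% SRB after 10% TCA fixation, read at 560 nm).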

[7] = BSK_4H_SRB: Viability Assessment in the BioMAP Diversity Plus: 4H Assay (AID 2283027); conditions: primary human endothelial cells (HUVEC);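 further: cells exposed to compound for 24 h before staining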;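 on AC50: curves fitted both ways versus DMSO so AC50 may be loss or gain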
In short: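 Absorbance at 560 nm of SRB-stained total protein served as the viability read-out in confluent primary human umbilical vein endothelium 24 h after chemical treatment. Curves were fitted bidirectionally against DMSO as negative control.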

[8] = BSK_BE3C_SRB: Viability Assessment in the BioMAP Diversity Plus: BE3C Assay (AID 2283028); conditions: primary human bronchial epithelial cells
In short: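 Human primary bronchial epithelial cells were exposed to test chemicals for 24 h. Total protein in parallel cultures was then measured by staining with 0.1% sulforhodamine B after 10% TCA fixation, with absorbance read at 560 nm. Activity was fitted bidirectionally against DMSO.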

[9] = read-out: Thrombomodulin, THBD (gene 7056); assay: BSK_3C_Thrombomodulin: BioMAP Diversity Plus: 3C Assay for Thrombomodulin Biomarker Activity (AID 2283029); conditions: primary human endothelial cells (HUVEC); actives raise or lower the signal
In short: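 Thrombomodulin ELISA, human primary HUVEC, 24 h post-dose; data fitted in both directions relative to DMSO.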

[10] = read-out: Urokinase-type plasminogen activator receptor (uPAR), PLAUR (gene 5329); assay: BSK_4H_uPAR: BioMAP Diversity Plus: 4H Assay for Urokinase-type plasminogen activator receptor (uPAR) Biomarker Activity (AID 2283030); conditions: primary human endothelial cells (HUVEC); actives raise or lower the signal
In short: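 Primary human umbilical vein endothelial cells were exposed to chemical for 24 h before cell-surface uPAR was quantified by ELISA. Activity was fitted bidirectionally against the DMSO negative control baseline.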

[11] = read-out: Vascular endothelial growth factor receptor 2 (Homo sapiens) (UniProt P35968); assay: BSK_4H_VEGFRII: BioMAP Diversity Plus: 4H Assay for Vascular endothelial growth factor receptor 2 (VEGFR2) Biomarker Activity (AID 2283031); conditions: primary human endothelial cells (HUVEC); actives raise or lower the signal
In short: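 Primary human umbilical vein endothelial cells in the BioMAP 4H system were dosed with test chemical, and 24 h later VEGFRII was measured by ELISA. Activity was fitted bidirectionally against DMSO as negative control and baseline.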

[12] = read-out: Human Leukocyte Antigen - DR isotype (HLADR), HLA-DRA (gene 3122); assay: BSK_BE3C_HLADR: BioMAP Diversity Plus: BE3C Assay for Human Leukocyte Antigen - DR isotype (HLADR) Biomarker Activity (AID 2283032); conditions: primary human bronchial epithelial cells; actives raise or lower the signal
In short: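 Signal came from an ELISA for HLA-DR in human bronchial epithelial primary cells harvested 24 h after treatment; gain- and loss-of-signal fitting used DMSO controls as reference.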

[13] = read-out: Vascular cell adhesion molecule 1 (VCAM1), VCAM1 (gene 7412); assay: BSK_4H_VCAM1: BioMAP Diversity Plus: 4H Assay for Vascular cell adhesion molecule 1 (VCAM1) Biomarker Activity (AID 2283033); conditions: primary human endothelial cells (HUVEC); actives raise or lower the signal;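 on outcome: cell-surface VCAM-1 protein measured by ELISA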
In short: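 Endpoint derived from bidirectional fitting against DMSO controls of VCAM-1 ELISA signal in umbilical vein endothelial cells sampled at 24 h following treatment.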

[14] = read-out: Interferon-gamma inducible Protein 10 (IP10), CXCL10 (gene 3627); assay: BSK_BE3C_IP10: BioMAP Diversity Plus: BE3C Assay for Interferon-gamma inducible Protein 10 (IP10) Biomarker Activity (AID 2283034); conditions: primary human bronchial epithelial cells; actives raise or lower the signal
In short: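 Using primary human bronchial epithelial cultures, the assay captures IP-10 by ELISA one day (24 h) after exposure. Parallel SRB staining of total protein flags overt cytotoxicity. Fits run bidirectionally relative to DMSO.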

[15] = read-out: Monokine induced gamma interferon (MIG), CXCL9 (gene 4283); assay: BSK_BE3C_MIG: BioMAP Diversity Plus: BE3C Assay for Monokine induced gamma interferon (MIG) Biomarker Activity (AID 2283035); conditions: primary human bronchial epithelial cells; actives raise or lower the signal;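 further: MIG protein measured by ELISA in BE3C cultures after 24 h of dosing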
In short: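 MIG level was determined by ELISA after 24 h chemical treatment of primary human bronchial epithelial cells. Values were fitted bidirectionally with DMSO as the negative control and activity baseline.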

[16] = read-out: Plasminogen activator inhibitor-1 (PAI1), SERPINE1 (gene 5054); assay: BSK_BE3C_PAI1: BioMAP Diversity Plus: BE3C Assay for Plasminogen activator inhibitor-1 (PAI1) Biomarker Activity (AID 2283037); conditions: primary human bronchial epithelial cells; actives raise or lower the signal
In short: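 PAI-1 biomarker levels in treated human bronchial epithelial cells are determined by ELISA at 24 h. Both increases and decreases relative to DMSO are fitted.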

[17] = read-out: urokinase plasminogen activator (uPA), PLAU (gene 5328); assay: BSK_BE3C_uPA: BioMAP Diversity Plus: BE3C Assay for urokinase plasminogen activator (uPA) Biomarker Activity (AID 2283038); conditions: primary human bronchial epithelial cells; actives raise or lower the signal;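 further: uPA protein level quantified by ELISA in cell cultures; uPA read one day after compound addition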
In short: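 Human primary bronchial epithelial cells were exposed to chemical for 24 h, then uPA levels were measured by ELISA. Responses were fitted bidirectionally against DMSO as negative control and baseline. Parallel SRB staining of total protein gauged overt cytotoxicity.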

[18] = read-out: Urokinase-type plasminogen activator receptor (uPAR), PLAUR (gene 5329); assay: BSK_BE3C_uPAR: BioMAP Diversity Plus: BE3C Assay for Urokinase-type plasminogen activator receptor (uPAR) Biomarker Activity (AID 2283039); conditions: primary human bronchial epithelial cells; actives raise or lower the signal;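 further: cells exposed to compound for one day before measurement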
In short: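 A uPAR ELISA serves as the readout, taken 24 h after treating primary human bronchial epithelial cells. Responses in either direction are fitted against DMSO, which defines baseline activity.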

[19] = BSK_3C_Vis: BioMAP Diversity Plus: 3C Assay for Morphology Visualization (AID 2283025); conditions: primary human endothelial cells (HUVEC);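 further: fitted both ways so gain or loss versus DMSO counts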;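 on AC50: light microscopy image of cell morphology used as background control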
In short: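 Endothelial cells from human umbilical vein were treated with test chemicals for 24 h and inspected by light microscopy for changes in cell conformation.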

[20] = read-out: Transforming growth factor beta 1 (TGFb1), TGFB1 (gene 7040); assay: BSK_BE3C_TGFb1: BioMAP Diversity Plus: BE3C Assay for Transforming growth factor beta 1 (TGFb1) Biomarker Activity (AID 2283036;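 further: TGF-b1 protein level measured by ELISA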); conditions: primary human bronchial epithelial cells; actives raise or lower the signal
In short: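 In this human primary bronchial epithelial system, an ELISA quantified TGF-b1 one day after dosing. Endpoint changes in either direction were fitted relative to DMSO.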

Compound: C[Si](C)(C)C(F)(F)C(F)(F)C(F)(F)F
- outcome [1]: inactive
- outcome [2]: inactive
- outcome [3]: inactive
- outcome [4]: inactive
- outcome [5]: inactive
- outcome [6]: inactive
- outcome [7]: inactive
- outcome [8]: inactive
- outcome [9]: inactive
- outcome [10]: inactive
- outcome [11]: inactive
- outcome [12]: inactive
- outcome [13]: inactive
- outcome [14]: inactive
- outcome [15]: inactive
- outcome [16]: inactive
- outcome [17]: inactive
- outcome [18]: inactive

Compound: OC(O)(C(F)C(O)(O)C(F)(F)F)C(F)(F)F
- outcome [1]: inactive
- outcome [2]: inactive
- outcome [3]: inactive
- outcome [4]: inactive
- outcome [5]: inactive
- outcome [6]: inactive
- outcome [7]: inactive
- outcome [8]: inactive
- outcome [9]: inactive
- AC50 [10]: 20.5 µM (active)
- outcome [10]: inactive
- outcome [11]: inactive
- outcome [12]: inactive
- outcome [13]: inactive
- outcome [14]: inactive
- outcome [15]: inactive
- outcome [16]: inactive
- outcome [17]: inactive
- outcome [18]: inactive

Compound: CCOC(N)=O
- outcome [1]: inactive
- outcome [2]: inactive
- outcome [4]: inactive
- outcome [5]: inactive
- outcome [19]: inactive
- outcome [6]: inactive
- outcome [7]: inactive
- outcome [8]: inactive
- outcome [9]: inactive
- outcome [10]: inactive
- outcome [11]: inactive
- outcome [12]: inactive
- outcome [13]: inactive
- outcome [14]: inactive
- outcome [15]: inactive
- outcome [20]: inactive
- outcome [16]: inactive
- outcome [17]: inactive
- outcome [18]: inactive

Compound: CCc1cccc(CC)c1N
- outcome [1]: inactive
- outcome [2]: inactive
- outcome [4]: inactive
- outcome [5]: inactive
- outcome [19]: inactive
- outcome [6]: inactive
- outcome [7]: inactive
- outcome [8]: inactive
- outcome [9]: inactive
- outcome [10]: inactive
- outcome [11]: inactive
- outcome [12]: inactive
- outcome [13]: inactive
- outcome [14]: inactive
- outcome [15]: inactive
- outcome [20]: inactive
- outcome [16]: inactive
- outcome [17]: inactive
- outcome [18]: inactive

Compound: CNC(C)=O
- outcome [1]: inactive
- outcome [2]: inactive
- outcome [4]: inactive
- outcome [5]: inactive
- outcome [19]: inactive
- outcome [6]: inactive
- outcome [7]: inactive
- outcome [8]: inactive
- outcome [9]: inactive
- outcome [10]: inactive
- outcome [11]: inactive
- outcome [12]: inactive
- outcome [13]: inactive
- outcome [14]: inactive
- outcome [15]: inactive
- outcome [20]: inactive
- outcome [16]: inactive
- outcome [17]: inactive
- outcome [18]: inactive

Compound: O=C(O)CO
- outcome [3]: inactive

Compound: c1ccc(C(O[C@@H]2CCCN(CCc3ccc4c(c3)OCO4)C2)c2ccccc2)cc1
- AC50 [1]: 25.9 µM (active)
- outcome [2]: inactive
- AC50 [4]: 25.2 µM (active)
- AC50 [5]: 26.8 µM (active)
- AC50 [19]: 9.8 µM (active)
- outcome [6]: inactive
- AC50 [7]: 25.4 µM (active)
- outcome [8]: inactive
- outcome [9]: inactive
- AC50 [10]: 15.5 µM (active)
- outcome [11]: inactive
- AC50 [12]: 20 µM (active)
- AC50 [13]: 26.9 µM (active)
- outcome [14]: inactive
- outcome [15]: inactive
- outcome [20]: inactive
- outcome [16]: inactive
- outcome [17]: inactive
- outcome [18]: inactive

Compound: O=C(O)[C@H](O)[C@@H](O)C(=O)O
- outcome [1]: inactive
- outcome [2]: inactive
- outcome [4]: inactive
- outcome [5]: inactive
- outcome [19]: inactive
- outcome [6]: inactive
- outcome [7]: inactive
- outcome [8]: inactive
- outcome [9]: inactive
- outcome [10]: inactive
- outcome [11]: inactive
- outcome [12]: inactive
- outcome [13]: inactive
- outcome [14]: inactive
- outcome [15]: inactive
- outcome [20]: inactive
- outcome [16]: inactive
- outcome [17]: inactive
- outcome [18]: inactive
